Inconclusive results are not listed. The source made the active and inactive calls. Rule for the calls: active = hit-call score of the fitted dose curve at least 0.9, where 1 is the maximum; inconclusive = response in the unintended direction; inactive = score below 0.9.
These compounds were tested on alkyl and aryl transferase (GSTA2), GSTA2 (gene 2939) (assay: CLD_GSTA2_24hr: CellzDirect (CLD) Gene Expression Assay for alkyl and aryl transferase (GSTA2) at 24 hours (AID 2283693)).
Description: CLD_24hr is a cell-based, multiplexed-readout assay that uses hepatocyte, a human liver primary cell, with measurements taken at 24 hours after chemical dosing in a 96-well plate.CLD_GSTA2_24hr is one of 16 assay component(s) measured or calculated from the CLD_24hr assay. It is designed to make measurements of mRNA induction, a form of inducible reporter, as detected with chemiluminescence signals by Quantitative Nuclease Protection Assay (qNPA) technology.Data from the assay component CLD_GSTA2_24hr was analyzed at the endpoint, CLD_GSTA2_24hr, in the positive analysis fitting direction relative to DMSO as the negative control and baseline of activity. Using a type of inducible reporter, gain-of-signal activity can be used to understand changes in the reporter gene as they relate to the gene GSTA2. Furthermore, this assay endpoint can be referred to as a primary readout. To generalize the intended target to other relatable targets, this assay endpoint is annotated to the transferase intended target family, where subfamily is alkyl and aryl transferase.
Human hepatocyte cultures were treated daily for two consecutive days with fresh dosing solutions containing appropriate concentrations of the 320 ToxCast chemicals (chemical identities were blinded to CellzDirect and other ToxCast collaborators), vehicle control (0.2% DMSO), and positive control inducers as summarized in Table 1. Due to the large number of treatment groups and chemicals examined, the ToxCast chemicals were divided into two groups (spanning two independent cultures of hepatocytes from separate donor preparations (Hu778: ToxCast plates 1 and 2; Hu776: ToxCast plates 3 and 4). Each preparation of human hepatocyte cultures was treated with respective vehicle control, medium only control, set of six positive controls/reference chemicals for the five hepatic receptor pathways, and a subset of eight of the ToxCast chemicals (indoxacarb, pyrithiobac-sodium, norflurazon, cyhalofop-butyl, methomyl, thiram, acetochlor, and propiconazole). These replicate data, coupled with internal replicates designed within the blinded ToxCast chemical library, provided additional data to evaluate interindividual differences between hepatocyte preparations and their potential impact on chemical profiles.Cell morphology and integrity were evaluated using phase-contrast microscopy as an indicator of hepatocyte cell health (Tyson & Green, 1987). Cultures for each treatment group (i.e., media, vehicle [0.2% DMSO], positive control inducers [multiple concentrations], and the ToxCast chemicals [multiple concentrations]) were observed and cell morphology was assessed relative to vehicle control cultures at each harvest time point (0, 6, 24, or 48 h). […] Images were evaluated at the conclusion of the study to assess changes in cell integrity and account for the effects of chemical exposure on uncharacteristic changes in concentration-dependent gene expression profiles. The results from these determinations of apparent cytotoxicity were annotated (yes/no) alongside the corresponding qNPA data for reference.At the conclusion of each treatment period, hepatocyte cultures (96-well) were washed with 1 volume of HBSS, lysed by addition of 25 ul ArrayPlate lysis buffer (HTG, Tucson, AZ), and 70 ul/well of Denaturation Oil, denatured by incubation at 95C for 10 min, and frozen at approximately -70C until analysis by nuclease protection assay (qNPA) (Roberts et al., 2007). For qNPA analysis, cell lysates were thawed at 50C for approximately 30 min, qNPA probes were added, and samples were incubated at 95C for 10 min to begin the detection process by denaturing the target RNA, dissociating the duplexes and secondary structure hybridization. At the conclusion of the hybridization period, S1 nuclease reagent was added to each sample to digest all nonprotected nucleotides at 50C for 60-90 min. […]

SMILES	outcome
CC[C@H](C)[C@H]1O[C@]2(C=C[C@@H]1C)C[C@@H]1C[C@@H](C/C=C(\C)[C@@H](O[C@H]3C[C@H](OC)[C@@H](O[C@H]4C[C@H](OC)[C@@H](O)[C@H](C)O4)[C@H](C)O3)[C@@H](C)/C=C/C=C3\CO[C@@H]4[C@H](O)C(C)=C[C@@H](C(=O)O1)[C@]34O)O2 (tested in a mixture with another compound)	inactive
CCCN(CCC)c1c([N+](=O)[O-])cc(C(F)(F)F)cc1[N+](=O)[O-]	inactive
O=S1OCC2C(CO1)C1(Cl)C(Cl)=C(Cl)C2(Cl)C1(Cl)Cl (stereo not drawn)	inactive
Oc1ccc(Cl)cc1Cc1ccccc1	inactive
O=[N+]([O-])/N=C1\NCCN1Cc1ccc(Cl)nc1	inactive
CCC(C)(NC(=O)c1cc(Cl)c(C)c(Cl)c1)C(=O)CCl (stereo not drawn)	inactive
O=[N+]([O-])c1c(Cl)c(Cl)c(Cl)c(Cl)c1Cl	inactive
O=C(NC(=O)c1c(F)cccc1F)Nc1ccc(OC(F)(F)C(F)OC(F)(F)F)c(Cl)c1 (stereo not drawn)	inactive
Oc1cc(Cl)ccc1Oc1ccc(Cl)cc1Cl	inactive
CCN(CC)C(=O)SCc1ccc(Cl)cc1	inactive
Cc1cc(C)nc(NC(=O)NS(=O)(=O)c2ccccc2C(=O)OC2COC2)n1	inactive
CC(C)(C)C(O)C(Oc1ccc(Cl)cc1)n1cncn1 (stereo not drawn)	inactive
N#Cc1c(Cl)c(Cl)c(Cl)c(C#N)c1Cl	inactive
COP(=O)(OC)OC=C(Cl)Cl	inactive
CCOC1Oc2ccc(OS(C)(=O)=O)cc2C1(C)C (stereo not drawn)	inactive
CCC(C)Nc1c([N+](=O)[O-])cc(C(C)(C)C)cc1[N+](=O)[O-] (stereo not drawn)	inactive
CNC(=O)Oc1cccc(N=CN(C)C)c1	inactive
CC(C)OC(=O)Nc1cccc(Cl)c1	inactive
[2H]C1([2H])[n+]2ccccc2-c2cccc[n+]2C1([2H])[2H]	inactive

SMILES	outcome
O=C(O)COc1ccc(Cl)cc1Cl	inactive
O=C1c2ccccc2C(=O)N1SC(Cl)(Cl)Cl	inactive
CC(C)N(C(=O)COc1nnc(C(F)(F)F)s1)c1ccc(F)cc1	inactive
COC(=O)c1ccccc1S(=O)(=O)NC(=O)N(C)c1nc(C)nc(OC)n1	inactive
OCCOc1ccccc1	inactive
C[C@H]1[C@H](c2ccc(Cl)cc2)SC(=O)N1C(=O)NC1CCCCC1	inactive
COC(=O)c1ccccc1S(=O)(=O)NC(=O)Nc1nc(C)nc(OC)n1	inactive
CNC(=O)CSP(=S)(OC)OC	inactive
O=S(=O)(O)C(F)(F)C(F)(F)C(F)(F)C(F)(F)C(F)(F)C(F)(F)C(F)(F)C(F)(F)F	inactive
C#CCN1C(=O)COc2cc(F)c(N3C(=O)C4=C(CCCC4)C3=O)cc21	inactive
COc1cc(OC)nc(NC(=O)NS(=O)(=O)c2cc(NC=O)ccc2C(=O)N(C)C)n1	inactive
CC1(c2ccc(Oc3ccccc3)cc2)OC(=O)N(Nc2ccccc2)C1=O (stereo not drawn)	inactive
CCS(=O)(=O)c1cccnc1S(=O)(=O)NC(=O)Nc1nc(OC)cc(OC)n1	inactive
CC(C)(C)C(O)/C(=C\c1ccc(Cl)cc1Cl)n1cncn1 (stereo not drawn)	inactive
Clc1ccccc1-c1nnc(-c2ccccc2Cl)nn1	inactive
N#CN	inactive
CCOCN(C(=O)CCl)c1c(C)cccc1CC	inactive
COC(=O)c1ccccc1CS(=O)(=O)NC(=O)Nc1nc(OC)cc(OC)n1	inactive
CN1CSC(=S)N(C)C1	inactive

From PubChem BioAssay (EPA / NIEHS)
